# Measurements as given in PubChem BioAssay (EPA / NIEHS).
# Calls of active or inactive are those of the source. Rule for the calls: active = hit-call score of the fitted dose curve at least 0.9, where 1 is the maximum; inactive = score below 0.9.
# Experiments:
# [1] = Tanguay_ZF_120hpf_MO24: Oregon State University Tanguay Lab 24 Hour Post-fertilization zebrafish Assay for Mortality (AID 2284389)
# Summary of the method: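 Dechorionated wild-type zebrafish embryos, 1 per well, statically exposed from 6 hpf at 28C, 0.64% DMSO final. Mortality scored as binary present/absent at 24 hpf by brightfield microscopy, relative to DMSO.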
# [2] = Tanguay_ZF_120hpf_MORT: Oregon State University Tanguay Lab 120 Hour Post-fertilization zebrafish Assay for Mortality (AID 2284399)
# Summary of the method: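 Dechorionated wild-type Tropical 5D zebrafish embryos, one per well from 6 hpf, static exposure to 120 hpf at 28C in sealed dark plates, 0.64% DMSO final. Mortality scored as binary by brightfield at 24 and 120 hpf.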
# [3] = Tanguay_ZF_120hpf_EDEM: Oregon State University Tanguay Lab 120 Hour Post-fertilization zebrafish Assay for Edema Malformation (AID 2284400)
# Summary of the method: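 Dechorionated Tropical 5D wild-type embryos, one per well, statically exposed from 6 to 120 hpf at 28C in 0.64% DMSO. Edema scored present/absent by brightfield microscopy at 120 hpf; dead embryos not scored; fit versus DMSO.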
# [4] = Tanguay_ZF_120hpf_BRN: Oregon State University Tanguay Lab 120 Hour Post-fertilization zebrafish Assay for Brain Region Malformation (AID 2284402)
# Summary of the method: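 Dechorionated wild-type Tropical 5D zebrafish embryos exposed statically from 6 to 120 hpf at 28C, one per well, 0.64% DMSO final. Brain malformation scored at 120 hpf by brightfield as present/absent; dead embryos not scored.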
# [5] = Tanguay_ZF_120hpf_TCHR: Oregon State University Tanguay Lab 120 Hour Post-fertilization zebrafish Assay for Touch Responsive (AID 2284403)
# Summary of the method: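 Dechorionated Tropical 5D wild-type zebrafish embryos, one per well from 6 hpf, were statically exposed to 120 hpf at 28 °C (0.64% DMSO). Touch response was scored present/absent at 120 hpf and not scored in dead larvae.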
# [6] = CCTE_Padilla_ZF_Score.Craniofacial: CCTE's 144 Hour Post-fertilization zebrafish Assay Score for Craniofacial Malformation, Padilla Lab (AID 2284405)
# Summary of the method: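 Wild-type zebrafish embryos (with chorions), one per well in 10% Hanks', were dosed at 6–8 hpf in sealed plates and kept at 26C. They were rinsed at 5 dpf. At 6 dpf two blinded assessors scored craniofacial malformations by brightfield stereomicroscopy.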
# [7] = CCTE_Padilla_ZF_Score.General: CCTE's 144 Hour Post-fertilization zebrafish Assay Score for General Malformation, Padilla Lab (AID 2284411)
# Summary of the method: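 Wild-type zebrafish embryos were plated singly at 6-8 hpf in 10% Hanks' and exposed in sealed wells at 26C until rinsed on 5 dpf. At 6 dpf two blinded assessors scored mortality, hatching and malformations by stereomicroscopy; gain-of-signal versus DMSO.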
# [8] = CCTE_Padilla_ZF_Score.Tail: CCTE's 144 Hour Post-fertilization zebrafish Assay Score for Tail Malformation, Padilla Lab (AID 2284414)
# Summary of the method: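 Wild-type zebrafish embryos, one per well in 200 uL 10% Hanks', dosed at 6-8 hpf, sealed, and kept at 26 C on a 14:10 h light cycle. Chemical was rinsed out at 5 dpf. Blinded brightfield scoring of tail defects followed at 6 dpf.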
# [9] = CCTE_Padilla_ZF_Score.Blood_pooling: CCTE's 144 Hour Post-fertilization zebrafish Assay Score for Blood Pooling, Padilla Lab (AID 2284415)
# Summary of the method: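 Wild-type outbred zebrafish embryos, one per well in 10% Hanks', exposed from 6–8 hpf in sealed plates at 26C on 14:10 h light:dark, rinsed at 5 dpf. Blinded stereomicroscope scoring of blood pooling at 6 dpf; gain-of-signal versus DMSO.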
# [10] = CCTE_Padilla_ZF_Score.Any: CCTE's 144 Hour Post-fertilization zebrafish Assay Score for Any Mortality or Malformation, Padilla Lab (AID 2284416)
# Summary of the method: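 Wild-type zebrafish embryos with chorions, one per well in 10% Hanks' from 6–8 hpf, dosed in sealed plates at 26 C, 14:10 h light:dark; rinsed at 5 dpf; blinded scoring at 6 dpf for death or malformation, versus DMSO.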
# TTR (gene 7276) = test: CCTE_GLTED_hTTR_0.125uM: CCTE's human Transthyretin (hTTR) Inhibition Assay, with 0.125uM TTR, Great Lakes Toxicology and Ecology Division (GLTED) Lab (AID 2284431);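 note: hits lower the fluorescence signal relative to DMSO baseline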
# Summary of the method: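 Cell-free displacement of ANSA probe from 0.125uM TTR after 2 h incubation with chemical. Fluorescence read at 380 nm excitation/475 nm emission; loss of signal relative to DMSO indicates T4-site displacement.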
# [11] = CCTE_Padilla_ZF_Score.Living: CCTE's 144 Hour Post-fertilization zebrafish Assay Score for Viability, Padilla Lab (AID 2284410);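 note: larval death at 6 dpf judged by absent heartbeat or coagulation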
# Summary of the method: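 Wild-type zebrafish embryos were exposed singly from 6–8 hpf in sealed wells of Hanks' solution at 26C, then rinsed at 5 dpf. At 6 dpf, blinded assessors scored mortality (no heartbeat or coagulation) by stereomicroscopy, fitted against DMSO.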
# [12] = CCTE_Padilla_ZF_Score.Spine: CCTE's 144 Hour Post-fertilization zebrafish Assay Score for Spine Malformation, Padilla Lab (AID 2284407)
# Summary of the method: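 Wild-type zebrafish embryos, one per well in Hanks' solution, dosed at 6–8 hpf in sealed plates at 26C, 14:10 h light:dark; rinsed at 5 dpf. Two blinded assessors scored spinal defects by stereomicroscopy at 6 dpf; fitted versus DMSO.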
# [13] = CCTE_Padilla_ZF_Score.Position: CCTE's 144 Hour Post-fertilization zebrafish Assay Score for Position, Padilla Lab (AID 2284409)
# Summary of the method: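 Wild-type zebrafish embryos (with chorions) exposed singly from 6–8 hpf in sealed wells of Hanks' solution at 26C, rinsed at 5 dpf. At 6 dpf, blinded assessors scored abnormal water-column position by brightfield stereomicroscopy, relative to DMSO.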
# [14] = CCTE_Padilla_ZF_Score.Swim_bladder: CCTE's 144 Hour Post-fertilization zebrafish Assay Score for Swim Bladder Malformation, Padilla Lab (AID 2284408)
# Summary of the method: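 Wild-type zebrafish embryos, one per well in 10% Hanks', dosed at 6–8 hpf, sealed, reared at 26C and rinsed at 5 dpf. Blinded assessors scored uninflated swim bladder by stereomicroscopy at 6 dpf, relative to DMSO.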
compound,measurement,setting,value
O=S(=O)(OCC(F)F)C(F)(F)F,outcome,[1],inactive
same,outcome,[2],inactive
same,outcome,[3],inactive
same,outcome,[4],inactive
same,outcome,[5],inactive
same,outcome,[6],inactive
same,outcome,[7],inactive
same,outcome,[8],inactive
same,outcome,[9],inactive
same,outcome,[10],inactive
O=C(O)C(F)(F)C(F)(F)C(F)(F)F,outcome,[1],inactive
same,outcome,[2],inactive
same,outcome,[3],inactive
same,outcome,[4],inactive
same,outcome,[5],inactive
same,outcome,[6],inactive
same,outcome,[7],inactive
same,outcome,[8],inactive
same,outcome,[9],inactive
same,outcome,[10],inactive
c1ccc(B(c2ccccc2)c2ccccc2)cc1,AC50,TTR (gene 7276),1.6 µM (active)
O=C(Cl)C(F)(F)C(F)(F)C(F)(F)C(F)(F)C(F)(F)C(F)(F)C(F)(F)C(F)(F)F,outcome,[6],inactive
same,outcome,[11],inactive
same,AC50,[7],11.4 µM (active)
same,outcome,[8],inactive
same,outcome,[9],inactive
same,AC50,[10],29.4 µM (active)
CCCCNc1ccccc1,outcome,[7],inactive
FC(F)(F)C(F)(F)C(F)(F)CI,outcome,[1],inactive
same,outcome,[2],inactive
same,outcome,[3],inactive
same,outcome,[4],inactive
same,outcome,[5],inactive
same,outcome,[6],inactive
same,outcome,[7],inactive
same,outcome,[8],inactive
same,outcome,[9],inactive
same,outcome,[10],inactive
O=C(O)C(F)(F)C(F)(F)C(F)F,outcome,[1],inactive
same,outcome,[2],inactive
same,outcome,[3],inactive
same,outcome,[4],inactive
same,outcome,[5],inactive
same,outcome,[6],inactive
same,outcome,[12],inactive
same,outcome,[11],inactive
same,outcome,[7],inactive
same,outcome,[8],inactive
same,outcome,[9],inactive
same,outcome,[10],inactive
Oc1ccc(Nc2ccccc2)cc1,outcome,[7],inactive
FC(F)(Br)C(F)(F)C(F)(F)C(F)(F)C(F)(F)C(F)(F)Br,outcome,[6],inactive
same,outcome,[7],inactive
same,outcome,[8],inactive
same,outcome,[9],inactive
same,outcome,[10],inactive
CCCCCCCCCCCCCCCC[N+](C)(C)Cc1ccccc1,outcome,[7],inactive
CC(C)(C)C(=O)CC(=O)C(F)(F)C(F)(F)C(F)(F)F,outcome,[1],inactive
same,outcome,[2],inactive
same,outcome,[3],inactive
same,outcome,[4],inactive
same,outcome,[5],inactive
same,AC50,[6],30.3 µM (active)
same,AC50,[7],26.4 µM (active)
same,outcome,[8],inactive
same,outcome,[9],inactive
same,AC50,[10],26.6 µM (active)
FC(F)(F)C(F)(F)C(F)(F)C(F)(F)C(F)(F)C(F)(F)C(F)(F)I,outcome,[1],inactive
same,outcome,[2],inactive
same,outcome,[3],inactive
same,outcome,[4],inactive
same,outcome,[5],inactive
same,outcome,[6],inactive
same,AC50,[7],11.8 µM (active)
same,outcome,[8],inactive
same,outcome,[9],inactive
same,AC50,[10],12.4 µM (active)
O=C(O)C(F)(F)C(F)(F)C(F)(F)C(F)(F)C(F)(F)C(F)(F)C(F)(F)C(F)(F)Cl,outcome,[1],inactive
same,outcome,[2],inactive
same,AC50,[3],37.2 µM (active)
same,AC50,[4],47.7 µM (active)
same,AC50,[5],37.2 µM (active)
same,AC50,[6],35.7 µM (active)
same,AC50,[7],16.7 µM (active)
same,outcome,[8],inactive
same,outcome,[9],inactive
same,AC50,[10],10 µM (active)
O=C(O)C(F)(F)C(F)(F)C(F)(F)C(F)(F)C(F)(F)C(F)(F)C(F)(F)C(F)(F)C(F)(F)C(F)(F)C(F)(F)C(F)(F)F,outcome,[1],inactive
same,AC50,[2],7.47 µM (active)
same,outcome,[3],inactive
same,outcome,[4],inactive
same,outcome,[5],inactive
same,outcome,[6],inactive
same,outcome,[7],inactive
same,outcome,[8],inactive
same,outcome,[9],inactive
same,outcome,[10],inactive
Cc1ccc(S(=O)(=O)NCl)cc1,AC50,TTR (gene 7276),44.5 µM (active)
O=C(O)C(F)(F)C(F)(F)C(F)(F)C(F)(F)F,outcome,[1],inactive
same,outcome,[2],inactive
same,outcome,[3],inactive
same,outcome,[4],inactive
same,outcome,[5],inactive
same,outcome,[6],inactive
same,outcome,[7],inactive
same,outcome,[8],inactive
same,outcome,[9],inactive
same,outcome,[10],inactive
FC(F)(F)C(F)(F)C(F)(F)C(F)(F)C(F)(F)C(F)(F)CCS,outcome,[6],inactive
same,outcome,[13],inactive
same,outcome,[7],inactive
same,outcome,[8],inactive
same,outcome,[9],inactive
same,outcome,[10],inactive
N=C(N)C(F)(F)C(F)(F)C(F)(F)C(F)(F)C(F)(F)C(F)(F)C(F)(F)F,outcome,[1],inactive
same,outcome,[2],inactive
same,outcome,[3],inactive
same,outcome,[4],inactive
same,outcome,[5],inactive
same,outcome,[6],inactive
same,outcome,[14],inactive
same,AC50,[11],22.2 µM (active)
same,outcome,[7],inactive
same,outcome,[8],inactive
same,outcome,[9],inactive
same,AC50,[10],22.2 µM (active)
CC(Cc1ccc(O)c(O)c1)C(C)Cc1ccc(O)c(O)c1 (configuration not stated),AC50,TTR (gene 7276),0.0909 µM (active)
O=P(O)(O)OCCC(F)(F)C(F)(F)C(F)(F)C(F)(F)C(F)(F)C(F)(F)F,outcome,[1],inactive
same,AC50,[2],18.7 µM (active)
same,outcome,[3],inactive
same,outcome,[4],inactive
same,outcome,[5],inactive
same,outcome,[6],inactive
same,outcome,[7],inactive
same,outcome,[8],inactive
same,outcome,[9],inactive
same,outcome,[10],inactive
FC(F)(F)C(F)(F)C(F)(F)C(F)(F)C(F)(F)C(F)(F)CC1CO1 (configuration not stated),outcome,[1],inactive
same,outcome,[2],inactive
same,outcome,[3],inactive
same,outcome,[4],inactive
same,outcome,[5],inactive
same,outcome,[6],inactive
same,outcome,[7],inactive
same,outcome,[8],inactive
same,outcome,[9],inactive
same,outcome,[10],inactive
